Compounds with a hit are over-represented: about 4% of the library has one in this group of screens.
RecA splice inh: inhibitors of M. tuberculosis RecA intein splicing; 290,000 tested, 0.75% active; inhibition, % (no concentration beside the values); cell-free RecA intein splicing, fluorescence; P9WHJ3; AID 2221; in the data active = inhibition above about 30%; inconclusive = no clear call, values can overlap the other calls
Mtb UGM inh: Mtb UDP-galactopyranose mutase inhibition. 320,000 tested, 0.06% active. inhibition, % at 10 µM. purified UGM, fluorescence polarization probe displacement; in the data active = inhibition above about 10%, passing the limit was not always enough; inconclusive = no clear call, values can overlap the other calls
Rv3671c protease: Rv3671c (M. tuberculosis) protease inhibition; P9WHR9; inhibition, % at 5.96 µM; 320,000 tested, 0.048% active; AID 2606; in the data active = inhibition above about 38%;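 also: extracellular domain of Rv3671c used as enzyme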
Target sequence (P9WHR9 whole entry, looked up, the tested form may be a part): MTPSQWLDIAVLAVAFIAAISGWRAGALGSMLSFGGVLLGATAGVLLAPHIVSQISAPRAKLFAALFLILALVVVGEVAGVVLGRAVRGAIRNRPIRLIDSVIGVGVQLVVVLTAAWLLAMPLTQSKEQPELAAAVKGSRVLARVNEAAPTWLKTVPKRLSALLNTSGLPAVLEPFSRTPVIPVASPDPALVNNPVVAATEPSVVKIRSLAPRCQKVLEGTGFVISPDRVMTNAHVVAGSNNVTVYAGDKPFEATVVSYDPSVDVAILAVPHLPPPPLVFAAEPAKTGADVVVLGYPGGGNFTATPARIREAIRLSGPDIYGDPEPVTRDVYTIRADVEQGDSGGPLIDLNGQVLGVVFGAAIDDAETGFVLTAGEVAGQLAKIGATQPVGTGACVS
GDH-TPI counter: GDH-TPI coupled enzyme inhibition counter-screen; 360,000 tested, 1.2% active; inhibition, % at 4.8 µM; GDH-TPI coupled enzyme counterscreen, NADH absorbance; AID 588335; in the data active = inhibition above about 30%
Mtb bLac sens: beta-lactam sensitization of Mtb H37Rv; M. tuberculosis H37Rv growth with meropenem, percent inhibition; inhibition, % at 25 µM; 330,000 tested, 0.27% active; AID 434955; call rule not given here;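 also: growth measured after seven days incubation then overnight dye step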
Mtb FBA inh: inhibitors of M. tuberculosis fructose-bisphosphate aldolase; purified M. tuberculosis FBA, fluorescence read-out; inhibition, % at 1 µM; 360,000 tested, 2.3% active; in the data active = inhibition above about 27%
Of the large screens only hits and unclear results are named; the others gave an inactive call.

COc1ccc(-c2nc(-c3ccc4c(c3)OCO4)[nH]c2-c2ccc(OC)cc2)cc1	Mtb FBA inh 136.3
O=C(OCCN1C(=O)c2ccccc2C1=O)c1cc(S(=O)(=O)N2CCOCC2)ccc1Cl	none
CCc1n[nH]c(=S)n1/N=C/c1ccc(N(CC)CC)cc1	GDH-TPI counter 48
C1CCN(c2nc3nonc3nc2N2CCCCC2)CC1	none
CN1CCN(S(=O)(=O)c2ccc(Sc3nnnn3-c3ccccc3)c([N+](=O)[O-])c2)CC1	none
C=C(C)COc1ccc2c(C)c(CC(=O)N3C[C@H]4C[C@@H](C3)c3cccc(=O)n3C4)c(=O)oc2c1C	Mtb FBA inh 124.5
Cc1cc(C)c[n+](-c2[nH]c(=O)sc2/C=N/N=C(\[O-])c2cccnc2)c1	GDH-TPI counter 34.8
CC1(C)CC(=O)C=C(c2n[nH]nc2-c2ccc(F)c(F)c2)C1	none (no result: RecA splice inh, Mtb UGM inh, Rv3671c protease, Mtb bLac sens)
O=C(Nc1ccc(F)cc1)C(=O)c1c(O)[nH]c2ccc([N+](=O)[O-])cc12	GDH-TPI counter 37.7
Cn1c(=O)c2cc(NC(=O)NCCc3cccs3)ccc2n1Cc1ccccc1	Mtb FBA inh 140.7 (no result: RecA splice inh, Mtb UGM inh, Rv3671c protease, Mtb bLac sens)
COc1cc(C=NNC(=O)c2ccc(NS(=O)(=O)c3cccs3)cc2)cc(Br)c1O	GDH-TPI counter 52 (no result: RecA splice inh)
COCCN1CC(CNC(=O)c2cc(COc3ccc(C)c(C)c3)on2)CC1=O (stereo not given)	none
CSc1ccc(/C=C2\CCn3c2nc2cc(C(=O)O)ccc2c3=O)cc1	GDH-TPI counter 63.0
O=C(Nc1nccs1)c1ccc(-c2cccc([N+](=O)[O-])c2)o1	none
Nc1nc(NCCCN2CCOCC2)nc(Nc2cccc(F)c2)c1[N+](=O)[O-]	GDH-TPI counter 51
COCCCN1C(=O)C(CC(=O)NCC2CCCCC2)CC(C(=O)N(C)C)=C1C (stereo not given)	none (no result: RecA splice inh, Mtb UGM inh, Rv3671c protease, Mtb bLac sens)
CNC(=S)N1N=C(c2cccs2)CC1c1ccc(F)cc1 (stereo not given)	GDH-TPI counter 36
Nc1cc(C(=O)OCC(=O)NNC(=O)c2ccccc2)ccc1Cl	none
CC1(C)CC(=O)c2sc(NS(C)(=O)=O)nc2C1	GDH-TPI counter 35
COC(=O)c1cc(Br)ccc1-c1ccc(/C=N/n2nnnc2N)o1	GDH-TPI counter 44
O=C(c1ccc(NC2=NC3CS(=O)(=O)CC3S2)cc1)N1CCN(c2ccc([N+](=O)[O-])cc2)CC1 (stereo not given)	none
Cc1ncc([N+](=O)[O-])n1S(=O)(=O)c1ccc2c(c1)OCCO2	none (no result: RecA splice inh, Mtb UGM inh, Rv3671c protease, Mtb bLac sens)
CCN(CC)C(=O)COc1ccc(/C=N/NC(=O)c2cc(-c3ccccc3OC)nc3ccccc23)cc1OC	GDH-TPI counter 42
COc1ccc([N+](=O)[O-])cc1/C=N/NC(=O)/C(=C\c1cccs1)NC(=O)c1ccccc1	GDH-TPI counter 43.4
O=C(CCc1ccccc1)Nc1ccccc1C(=O)NCc1ccco1	none
COc1ccc(-c2nc(CSCC(=O)NC3CCCC3)c(C)o2)cc1OC	none
Cc1cc2c(cc1C)C(c1ccccc1OC(C)C)CC(=O)N2 (stereo not given)	none
O=C(CCCN1C(=O)/C(=C/c2cccs2)SC1=S)Nc1cccc(O)c1	none
COc1ccccc1COc1ccc2c(C)c(CCC(=O)O)c(=O)oc2c1C	none
CNc1cncc(-c2ccc(O)cc2)n1	Mtb FBA inh 131 (no result: RecA splice inh, Mtb UGM inh, Rv3671c protease, Mtb bLac sens)
C#CCOc1ccc(Br)cc1/C=N/O	none
CC1(C)CC(N2CCOCC2)=CC(=S)N1	none (no result: RecA splice inh, Mtb UGM inh, Rv3671c protease, GDH-TPI counter, Mtb bLac sens)
COc1ccc2sc(N(CCN(C)C)C(=O)/C=C/c3cccs3)nc2c1	none
Cc1cccc(NC(=O)CSc2c3c(nc4ccccc24)CCC3)n1	none
COc1ccccc1C(=O)N/N=C(\C)CC(=O)Nc1ccccn1	none
CCCOc1ccc(/C(O)=C2/C(=O)C(=O)N(CCOC)C2c2cccnc2)cc1 (stereo not given)	none (no result: GDH-TPI counter, Mtb FBA inh)
Cc1cc(C)c2c3c(sc2n1)C(c1cccc(F)c1)C(C#N)=C(N)O3 (stereo not given)	Mtb FBA inh 64 (no result: RecA splice inh)
Cc1n[nH]c(C)c1N1C(=O)c2cccc3c(N4CCCCCC4)ccc(c23)C1=O	Mtb UGM inh 14
CN1CCN(NC(=O)c2cc(-c3ccccn3)nc3ccccc23)CC1	none
NC(=N\N=Cc1ccccc1)/C(N)=N/N=Cc1ccccc1	none (no result: RecA splice inh, Mtb UGM inh, Rv3671c protease, Mtb bLac sens)
COc1ccc(/C=C/C(=O)Nc2nnc(C(C)C)s2)cc1OC	GDH-TPI counter 34
